# Laboratory results taken from ChEMBL document CHEMBL4513216, “Probing the Open Global Health Chemical Diversity Library for Multistage-Active Starting Points for Next-Generation Antimalarials” (ACS Infect Dis, 2020).
# The campaign covered roughly 65,000 compounds. About 2,100 (3.2%) showed an effect of 50% or more. The median lay at about -52%. The full list was thinned out, with strong results kept by preference.
# Test system: Plasmodium falciparum
# Experiment: Screen against P. falciparum Asexual Blood Stage (ABS), at 5uM
# Type: functional, Dd2
# Settings: tested at 5 uM
row,SMILES,INHIBITION
1,c1cc(CN2C[C@@H]3OCCN(CC4CC4)[C@@H]3C2)n[nH]1,7.58%
2,CC(C)n1nc(CN(C)C)c2c1CN(CC1CC1)CC2,-87.1%
3,COCc1nc(N(C)CCSc2ccccc2)c2cnn(C)c2n1,-14.2%
4,CC(C)(C)NS(=O)(=O)c1ccccc1CNCc1ccccc1,43.3%
5,COc1ccc(Cl)cc1NCc1cc(C)on1,-142%
6,CCN(C(=O)CN1CCCC1Cc1ccccc1)c1ccccc1 (stereo unspecified),61.3%
7,O=C(CCN1CCCC1c1cccs1)N1CCc2sccc2C1 (stereo unspecified),50.8%
8,CCCC(=O)N1Cc2ccccc2CC2(CCN(C)C2)C1 (stereo unspecified),8.68%
9,Cc1ccc(-n2cccn2)cc1S(=O)(=O)N1C[C@H](C2CC2)[C@@H](N)C1,41.6%
10,Cc1noc(C)c1CN1CCC(c2nc3cc(Cl)ccc3o2)CC1,58.5%
11,CC(C)Nc1nc2c(c(N(C)C)n1)CCN(Cc1nccn1C)CC2,54.5%
12,Cc1cccc(CN2C(=O)CC[C@@H]3[C@H]2CCN3Cc2ccc(F)cc2)n1,-111%
13,Cc1ccc(NC2CCN(C(=O)c3ccc(Cl)o3)CC2)nn1,-6.11%
14,CC(C)c1nc(N2CCC(N3CCCC(O)C3)CC2)c2cnn(C)c2n1 (stereo unspecified),-33.8%
15,COCC1CC2(CCN(Cc3ccco3)CC2)CN1C(C)C (stereo unspecified),64.6%
16,CCCc1ncc(C(=O)N2CCOc3ncccc32)s1,-13.4%
17,Nc1cc(N2CCOCC(Cc3ccc4[nH]ccc4c3)C2)ncn1 (stereo unspecified),-6.79%
18,O=C(CC1CC1)N1CCC2(CCCN(CCOc3ccccc3)C2)C1 (stereo unspecified),57.8%
19,CC(=O)N1CCN(CCNS(=O)(=O)c2cccc(F)c2)CC1,-72.6%
20,CCNC(=O)[C@@H]1C[C@H](N)CN1c1cc(C(F)(F)F)nc(N(C)C)n1,20.4%
21,O=C(O)c1ccc(CC2CCN(Cc3ccc(-c4cc[nH]n4)o3)C2)cc1 (stereo unspecified),-200%
22,CC(=O)N1CCN(C[C@H]2CC[C@@H](Cc3ccc4ncccc4c3)O2)CC1,-16.4%

row,SMILES,INHIBITION
1,Cc1cc(S(=O)(=O)N2CC[C@@H](O)C2)c(Cl)cc1F,-123%
2,Cc1cc2[nH]c(=O)oc2cc1S(=O)(=O)N1C[C@@H](N(C)C)[C@H](C(C)C)C1,-101%
3,CC(C)(CN1C[C@H](Nc2ncccn2)[C@@H](C2CC2)C1)N1CCOCC1,50.5%
4,O=C(c1ccc2c(c1)CCCC2)N1CCN(c2cnccn2)CC1,45%
5,CC(=O)N1N=C(COc2ccc3c(c2)OCO3)OC1c1cccc(Cl)c1 (stereo unspecified),-125%
6,N[C@H]1CN(S(=O)(=O)c2cccnc2)C[C@@H]1C1CC1,-59.9%
7,CN1CCN(Cc2ccccc2CNC(=O)c2ccc(Br)cc2)CC1,46.2%
8,CC(O)(CNC(=O)c1c(F)cccc1Cl)c1ccco1 (stereo unspecified),-45.8%
9,CN(C)c1cc(C(=O)N2CCCCC2Cn2cccn2)ccn1 (stereo unspecified),-202%
10,Cn1cc(CN(Cc2ccccn2)Cc2ccccc2Cl)cn1,-31.1%
11,Cc1noc(C)c1CN1CCC2(COCc3cnc(N(C)C)nc32)C1 (stereo unspecified),26.7%
12,COc1cc(CNCCc2cnn(C)c2)cc2c1OCO2,-26.5%
13,CCCc1nc(C)c(C(=O)NCCn2nc3ccccn3c2=O)s1,-201%
14,Cc1ccc(S(=O)(=O)NCCc2cccnc2)cc1C,-35.5%
15,CC(=O)N1C[C@H](NS(=O)(=O)Cc2cccc(Cl)c2)[C@@H](C(C)C)C1,-62.4%
16,COc1cc2c(c(OC)c1OC)CCN(CCn1cncn1)CC2,-167%
17,Cc1ccc(-c2noc(CN3CCOC(CN(C)C)C3)n2)cc1F (stereo unspecified),53.2%
18,Cc1c[nH]nc1C1CCCCN1C(=O)CCn1nccc1C (stereo unspecified),-97%
19,CC1=NN(CC(=O)N2CC[C@@H]3[C@@H](CCC(=O)N3CC(C)C)C2)CC1,-127%
20,CCOC(=O)CNC(=O)NCc1cc(C)n(-c2ccccc2OC)c1C,-24.9%
21,Cc1ccc([C@]2(O)CC[C@H]3CN(Cc4cccc(Cl)c4Cl)C[C@H]32)nc1,-9.78%
22,CN(C)[C@@H]1CCN(C(=O)c2cccn2C)[C@H]1Cc1cnn(C)c1,-109%

row,SMILES,INHIBITION
1,CCN(CC)C1CCN(C(=O)c2cc(-n3cccn3)ccc2Cl)CC1,65.1%
2,Clc1cccc(Cl)c1CNCCOc1ccccn1,-77.7%
3,O=C(CO)N1CCC(F)(F)C2(CCN(c3ccccc3)C2)C1 (stereo unspecified),-30.5%
4,Cc1nc(COC(=O)c2cccc3c2OCCO3)no1,-17%
5,Cn1cccc1CN1CCC2(CC1)CN(c1ncccn1)CCO2,-28.5%
6,CC(=O)N1[C@H](CN(C)C)C[C@@H]2CN(C(=O)c3occc3C)CC[C@@H]21,55.3%
7,Cc1n[nH]cc1CNCc1cccc(OCC(F)(F)F)c1,57.9%
8,Cc1nc(COC[C@@H]2CCC[C@@]23CN(C)CCO3)cs1,15.6%
9,CC(=O)NCCNC(=O)c1cc(COc2ccccc2)[nH]n1,-173%
10,CCCn1cc(NC(=O)c2cccnc2O)ccc1=O,-8.23%
11,Cn1ccnc1SCCNC1CCN(c2ncccn2)CC1,-11.4%
12,CCN(CC)CCNc1ncc(-c2cc(C)no2)c(-c2ccoc2C)n1,61.9%
13,CCOC(=O)N1CCN(c2nc(NCCCO)c3ccccc3n2)CC1,-50.8%
14,COc1ccc(C2=Nn3c(CCCN)nnc3-c3ccccc3C2)cc1,-100%
15,CN1CCC2(CC1)CC(NC(=O)c1csnn1)c1ccccc1O2 (stereo unspecified),-8.75%
16,Cc1cccc(N2CCOCC3(C2)CN(c2ccccc2)C(=O)CO3)n1 (stereo unspecified),-58.1%
17,CCc1noc(C2CCCCN2C(=O)c2nnc3ccccc3n2)n1 (stereo unspecified),65.5%
18,O=C1NCCN1C1CCN(Cc2coc(-c3ccc(F)cc3)n2)CC1,-71.8%
19,CCNC(c1cccnc1)c1ccc(F)c(C)c1 (stereo unspecified),25.4%
20,OC(c1ccccc1)C1CCN(Cc2csc(-c3ncccn3)n2)CC1 (stereo unspecified),-49.1%
21,CCC(CN1CCCC1)NC(=O)C1(c2ccc(F)cc2)CC1 (stereo unspecified),59.1%
22,CC1CCCN(Cc2csc(-c3ncccn3)n2)CC1 (stereo unspecified),-29.2%

row,SMILES,INHIBITION
1,CCOC(=O)C1CCN(C(=O)c2cnn(-c3ccccc3F)c2N)CC1,-221%
2,CN1CC(=O)N(c2cccc(F)c2)CC12CCN(Cc1nccs1)C2 (stereo unspecified),-71.1%
3,CCN(CC)Cc1ccc(C(=O)NC2CCc3cc(F)ccc32)o1 (stereo unspecified),16.3%
4,CCCn1ncc(CN(CCN(C)C)Cc2ccsc2)c1C,54.5%
5,COc1ccc(CN2C[C@@H]3CN(CCO)C[C@@H]3C2=O)cc1,50.3%
6,COCCN1CCC2(CC1)CN(C(=O)c1ccco1)CCO2,-29.3%
7,CN1CCN(C[C@H]2CC[C@@H](Cc3ccc(CN4CCCC4)cc3)O2)CC1,36.4%
8,COc1ccc(CNC(C)c2ccc(Cl)c(Cl)c2)c(OC)c1OC (stereo unspecified),66%
9,COC(=O)c1cc(C(=O)N2CCCCCC2)n(-c2ccccc2)n1,-126%
10,Cc1nc(CN(C)C2CCN(CCC(=O)N3CCOCC3)C2)no1 (stereo unspecified),-30.8%
11,Clc1cccc(-n2cnnn2)c1N1CCCCC1,-48.1%
12,CN1CCO[C@H]2CN(S(=O)(=O)c3ccc(C#N)cc3)C[C@H]21,-81.8%
13,O=C(N1CCCC1)N1CCC[C@]2(C[C@@H](OCc3ccncc3)CO2)C1,-71.6%
14,NCCn1nc(C2CCN(C(=O)Cc3ccccc3)C2)c2nccnc21 (stereo unspecified),-28.7%
15,Cn1ccnc1CN1CCCN(C(=O)COC2CCCCC2)CC1,-46.8%
16,CN1CCCN(c2nc(C3CC3)ns2)CC1,-0.753%
17,CC(C)OCCCNC(=O)CN(c1ccc(F)c(F)c1)S(C)(=O)=O,-105%
18,Cc1nn(C)c2c(N3CCN(C(=O)C4CCCO4)CC3)ncnc12 (stereo unspecified),9.5%
19,Cc1cc(CN2CCC(C3CCN(CC(C)C)CC3)C2)[nH]n1 (stereo unspecified),-10.5%
20,N#CCCN(C(=O)CN1CCCC1c1cccs1)c1ccccc1F (stereo unspecified),40%
21,CSc1cccc(NC(=O)N2CCC3(CCC(=O)N(C4CC4)C3)CC2)c1,-19.6%
22,Cc1ccnc(N2CCC(NCCOc3ccccc3)CC2)n1,13.8%

row,SMILES,INHIBITION
1,Cc1nccn1-c1cccc(C2CCCN(C3CCCC3)C2)n1 (stereo unspecified),1.22%
2,CN(Cc1ccco1)[C@@H]1CN(Cc2nccs2)C[C@@H]2CCCO[C@@H]21,31.1%
3,COc1ccc(C[C@@H]2CC[C@H](CN(C)C3CCN(C)CC3)O2)cc1,50.9%
4,COc1ccccc1C(O)CNCc1c(C(C)C)nn(C)c1N(C)C (stereo unspecified),6.24%
5,CO[C@H]1CCN(Cc2nccs2)C[C@@H]1Cc1ccccc1,-25.6%
6,CC(=O)N1CCc2nc(N3CCCC3)nc(C)c2C1,53.8%
7,N#CCCN(CCN1CCOCC1)Cc1ccc(F)c(Br)c1,52.6%
8,CN(Cc1ccoc1)C(=O)CN1C(=O)OC(C)(C)C1=O,-47.7%
9,O=C(CN1CCOc2ccc(Cl)cc21)NCCCn1ccnc1,-30.7%
10,CCC(=O)N1CCC2(CC1)COc1ccccc1S(=O)(=O)N(C)C2,-29.3%
11,Cc1cn2nc(Sc3nnc(C(C)C)n3C)sc2n1,-104%
12,COc1cccc(CNC(Cc2cccs2)c2nc(C)c(C)s2)c1OC (stereo unspecified),-80.8%
13,COCCN1C[C@@H]2[C@@H](OC)CCN(Cc3ccc(C)o3)[C@@H]2C1,3.04%
14,COc1ccc(Oc2cncc(C3CCCN3C(C)=O)n2)cc1 (stereo unspecified),-40.9%
15,N#Cc1ccc(CN2CC3(CCCCN3c3cccnc3)CC2=O)cc1 (stereo unspecified),7.75%
16,Brc1ccc(-c2nnc(CN(Cc3cccs3)CC3CCCO3)o2)s1 (stereo unspecified),-45.2%
17,Cc1occc1C(=O)N1CCO[C@H]2[C@@H](Oc3ccccn3)CC[C@@H]21,-73.5%
18,Fc1ccc(-c2cnc(CN3CCn4c(nnc4C4CC4)C3)o2)cc1,53.1%
